Experimental data: the supplement of paper PMC12636033
± gives the standard deviation of the averaged measurements. Whole data set: some 33,000 sequences, median “E-score (rank enrichment, -0.5 to 0.5)” near -0.0043, cut for the highest 2% near 0.24. Many of the other results were omitted from the sample, so the highest values are more common in it than they were.

test system: 2Sp-muMax20 (muMax20 with two 2,6-bis(methyl)pyridine Cys staples); assay: PBM 8-mer E-score (E-score (rank enrichment, -0.5 to 0.5)); higher = stronger preferential binding
Method: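 Protein binding microarray (universal PBM chip covering all 10-mers in fixed probe flanks) with chemically synthesized human Max(13-93) bHLH-LZ analogs (not full-length Max) bearing noncanonical residues (hArg, Tha, Aib, Nle at 65) and aromatic Cys staples. Read-out per 8-mer (and its reverse complement): E-score (rank-based enrichment, -0.5 to 0.5) and Z-score of median probe intensity.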

| Sequence | PBM 8-mer E-score |
| --- | --- |
| ACGTGAAC | 0.0294 ± 0.091 |
| ATACTTTG | 0.185 ± 0.015 |
| AAACGGCT | -0.108 ± 0.055 |
| GGCCCCAA | 0.00781 ± 0.067 |
| ATATCCTC | 0.265 ± 0.056 |
| AAGCATGC | 0.309 ± 0.047 |
| CATAGCAC | 0.301 ± 0.019 |
| ATCCAGTC | -0.0864 ± 0.015 |
| CATAAATA | 0.33 ± 0.059 |
| AGGAATAA | 0.0163 ± 0.077 |
| ACGAACTC | -0.159 ± 0.021 |
| GAGGCCTA | -0.184 ± 0.066 |
| AGCATTAG | 0.0579 ± 0.1 |
| ATTATATC | 0.243 ± 0.051 |
| GTATGAGA | 0.124 ± 0.0095 |
| ATATAAAT | 0.251 ± 0.037 |
| CACATGAA | 0.138 ± 0.035 |
| AAACATGT | 0.287 ± 0.008 |
| AGATGTGC | 0.0607 ± 0.028 |
| ATATTCAC | 0.109 ± 0.072 |
| AAAATGAA | 0.135 ± 0.0098 |
| AACACACA | 0.118 ± 0.081 |
| GAATAAAA | 0.0399 ± 0.044 |
| ACCTGGAT | -0.149 ± 0.028 |
| AATCACGC | 0.193 ± 0.015 |

| Sequence | PBM 8-mer E-score |
| --- | --- |
| CCTGGAGA | -0.136 ± 0.09 |
| TCATGCAA | 0.219 ± 0.014 |
| GTACTAAC | 0.127 ± 0.038 |
| AGCGTTAA | 0.0977 ± 0.058 |
| ATATTATC | 0.0885 ± 0.023 |
| AATTAATG | 0.215 ± 0.028 |
| CTGCATGC | 0.0733 ± 0.071 |
| ACCGCACT | -0.193 ± 0.07 |
| AATTCCGA | -0.0265 ± 0.07 |
| GGGCGGGA | 0.302 ± 0.009 |
| CATATATG | 0.308 ± 0.036 |
| CTAATTAA | 0.0684 ± 0.14 |
| CAACCCCC | -0.196 ± 0.022 |
| GATCGATA | 0.0711 ± 0.063 |
| TATGTACA | 0.25 ± 0.028 |
| CTCGCGAC | 0.0452 ± 0.004 |
| GACCCATC | -0.0849 ± 0.083 |
| ATCGTAAG | -0.0242 ± 0.048 |
| CAACGCCG | -0.168 ± 0.12 |
| AATGTGAA | 0.154 ± 0.12 |
| CGGGATCA | -0.0799 ± 0.0016 |
| AAATATAG | 0.148 ± 0.036 |
| AGATTGGA | 0.0807 ± 0.089 |
| CTATATCC | 0.169 ± 0.018 |
| CCGTTACC | -0.0555 ± 0.027 |

| Sequence | PBM 8-mer E-score |
| --- | --- |
| ATCATGCG | 0.136 ± 0.013 |
| ATAAGGGA | 0.102 ± 0.04 |
| AAATATGG | 0.18 ± 0.0044 |
| ACTGTGCC | 0.0364 ± 0.042 |
| TGCCCCAA | 0.274 ± 0.016 |
| ATCTGACA | -0.0699 ± 0.061 |
| GACTAGTA | 0.223 ± 0.033 |
| ATGTAATC | 0.236 ± 0.023 |
| CAGCCCCA | 0.196 ± 0.033 |
| CACGCGAA | 0.0343 ± 0.011 |
| ACCACGCA | 0.0893 ± 0.0056 |
| GTTACCGA | -0.284 ± 0.013 |
| CTATCATA | 0.185 ± 0.013 |
| CTCCCCAC | 0.278 ± 0.015 |
| GCCAGAAA | 0.0632 ± 0.035 |
| AATATGTG | 0.191 ± 0.037 |
| TAGAATGA | 0.207 ± 0.064 |
| CGTCCCAG | -0.132 ± 0.0026 |
| CCTCAGGA | -0.147 ± 0.12 |
| AATTCTAA | 0.133 ± 0.092 |
| AACAATTG | 0.0804 ± 0.12 |
| AATAATTA | 0.28 ± 0.019 |
| CTAAATTA | -0.0028 ± 0.045 |
| GCCCACCC | 0.417 ± 0.02 |
| CGCCTTCA | -0.00719 ± 0.17 |

| Sequence | PBM 8-mer E-score |
| --- | --- |
| CCATTGTC | -0.0232 ± 0.0014 |
| GCCACCCC | -0.0325 ± 0.055 |
| ACAATACT | 0.204 ± 0.069 |
| ATCAACTC | 0.0114 ± 0.058 |
| TTAGGAAA | -0.00284 ± 0.012 |
| AATATTAA | 0.33 ± 0.029 |
| AATTATCC | 0.0373 ± 0.0027 |
| AGCGCGCC | 0.123 ± 0.087 |
| AGCGTGAC | 0.0983 ± 0.058 |
| CTTCTACA | -0.0255 ± 0.032 |
| TGTACACA | 0.283 ± 0.012 |
| ATAATTTG | 0.183 ± 0.083 |
| AATAACAC | 0.134 ± 0.04 |
| ATTACATC | 0.126 ± 0.094 |
| AGGTGGGA | 0.0626 ± 0.1 |
| ATACAAGA | 0.0902 ± 0.1 |
| GTAGTATA | 0.236 ± 0.045 |
| CCGGCAGG | -0.199 ± 0.041 |
| GCGTAGGA | 0.112 ± 0.03 |
| AATCCAGA | 0.124 ± 0.08 |
| GGGATAAA | 0.0538 ± 0.03 |
| ATATTAAC | 0.182 ± 0.0085 |
| ACGTGCAT | 0.195 ± 0.096 |
| CTATGGGC | -0.0549 ± 0.074 |
| CACATGTA | 0.312 ± 0.02 |

| Sequence | PBM 8-mer E-score |
| --- | --- |
| CTCACGCA | 0.12 ± 0.049 |
| TCAGGTCA | -0.126 ± 0.038 |
| CATATTAA | 0.247 ± 0.019 |
| GTCCTTGA | -0.198 ± 0.017 |
| TATCGATA | 0.28 ± 0.0074 |
| AATCCCGG | -0.104 ± 0.0059 |
| AGTAACAA | 0.113 ± 0.089 |
| CCCACTGA | 0.0382 ± 0.01 |
| ACCCCAGT | 0.303 ± 0.048 |
| CATGGGCG | -0.0275 ± 0.017 |
| AAACTGGC | -0.0533 ± 0.0029 |
| AAAGTATA | 0.236 ± 0.03 |
| GCACGTGC | 0.472 ± 0.0076 |
| CCCGCCCC | 0.281 ± 0.022 |
| CATACGTA | 0.297 ± 0.012 |
| ATCCCCAG | 0.0388 ± 0.058 |
| ATGTGAAC | 0.119 ± 0.0064 |
| ACGTGGCC | -0.048 ± 0.005 |
| AAGTCAAA | 0.0188 ± 0.0089 |
| GGTATACA | 0.145 ± 0.029 |
| ACCGCCCG | -0.242 ± 0.065 |
| CAATAGTC | -0.0201 ± 0.017 |
| ATATTACA | 0.157 ± 0.058 |
| AGTGTAAT | 0.114 ± 0.14 |
| AACACATA | 0.257 ± 0.046 |

| Sequence | PBM 8-mer E-score |
| --- | --- |
| CTGCTCGC | -0.104 ± 0.0046 |
| CGGGTACA | -0.205 ± 0.03 |
| ACCTTCAG | 0.0376 ± 0.011 |
| ATCGTAAT | 0.238 ± 0.0064 |
| AATAAAAA | 0.258 ± 0.0034 |
| ATTAGAAG | 0.138 ± 0.075 |
| AATATTTC | 0.0962 ± 0.04 |
| CTGTGAAA | -0.00932 ± 0.11 |
| CTTGACGA | 0.00312 ± 0.0077 |
| CCCCCTTC | -0.195 ± 0.12 |
| ACCATGTA | 0.0783 ± 0.049 |
| AAACAGAC | 0.143 ± 0.097 |
| CACGCAAC | -0.0734 ± 0.013 |
| AATGATAA | 0.0232 ± 0.082 |
| CAAGTATA | 0.142 ± 0.1 |
| CTCGCTTC | -0.0128 ± 0.0032 |
| GGCCTTAA | 0.0324 ± 0.052 |
| CCTTATTA | 0.28 ± 0.003 |
| GCAATTGC | 0.242 ± 0.013 |
| ACCCCGCT | -0.0295 ± 0.018 |
| ACGGGACC | -0.245 ± 0.039 |
| ACTTTTGG | 0.145 ± 0.018 |
| ACCATGTC | 0.0986 ± 0.05 |
| CCATCATA | 0.153 ± 0.082 |
| CTGCAATA | 0.0295 ± 0.0051 |

| Sequence | PBM 8-mer E-score |
| --- | --- |
| AATCACAG | -0.0564 ± 0.011 |
| AGAAGCGA | -0.0304 ± 0.05 |
| CTCCATAA | 0.0393 ± 0.028 |
| TTATAAAA | 0.272 ± 0.021 |
| ACACCATC | 0.0694 ± 0.0049 |
| AATGTTGA | -0.0129 ± 0.047 |
| CGCGCCAC | 0.0139 ± 0.054 |
| ATAACAAC | 0.0625 ± 0.012 |
| AATAACTA | 0.155 ± 0.038 |
| ACACATGA | 0.0699 ± 0.082 |
| GGGGGGGA | -0.1747 ± 0.00091 |
| GGCTGGGA | -0.0185 ± 0.052 |
| CATACCTA | 0.0465 ± 0.0019 |
| TGCCCCCA | -0.0389 ± 0.018 |
| ATATATGA | 0.293 ± 0.049 |
| CTCTCTCC | -0.18 ± 0.14 |
| AGGGGACT | -0.0296 ± 0.079 |
| AATACCTA | 0.244 ± 0.03 |
| CCCACCCG | 0.29 ± 0.03 |
| AGTACACG | 0.0271 ± 0.052 |
| CCCTAAAG | 0.134 ± 0.057 |
| CCACGCGA | 0.112 ± 0.0062 |
| GTGACTAA | 0.0929 ± 0.037 |
